38 compounds from the supplement of paper PMC5641865, “A screen for kinase inhibitors identifies antimicrobial imidazopyridine aminofurazans as specific inhibitors of the Listeria monocytogenes PASTA kinase PrkA” (The Journal of Biological Chemistry, 2017) can be followed below.

Molecules are shown by their SMILES. Values joined by “and” are separate entries in the source; they are usually repeats but may differ in a detail not shown here. Identical values can stand only once. ± gives the standard deviation of the averaged measurements.
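Further: End-point A600 read in BHI broth at 37 °C with 2% DMSO, inhibition computed as (1 − OD with compound plus ceftriaxone ÷ OD with ceftriaxone only) × 100.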

This assay deals with Listeria monocytogenes 10403S. Nature of the assay: growth inhibition relative to ceftriaxone-alone control; higher = stronger potentiation of ceftriaxone growth inhibition. To be noted: 10 µM; ceftriaxone 1 ug/ml; 12 h.
On to `COC(=O)Nc1ccc(-c2nc(N3CCOCC3)c3cnn(C4CCN(C(=O)OC)CC4)c3n2)cc1`, for which the growth inhibition was -59.1 ± 10%.
With `N#Cc1c(NC(=O)CN2CCOCC2)sc2c1CCCC2` the figure was 9.96 ± 12%; with `O=C(Nc1cccc(Nc2ncc(Br)c(NCCc3cnc[nH]3)n2)c1)N1CCCC1`, 9.34 ± 13%.
With `Fc1ccc(Nc2nccc(-c3c(-c4ccc(C(F)(F)F)cc4)nn4ncccc34)n2)cc1F` the figure was -3.35 ± 4.4%.
Regarding `C[C@]1(O)C[C@@H](c2nc(-c3ccc4ccc(-c5ccccc5)nc4c3)c3c(N)nccn32)C1` [Linsitinib (OSI-906)], the growth inhibition came out at 56.8 ± 25%.
With `COc1cc(C)c(NC(=O)CN(C)C)cc1Nc1nc(Nc2cccc(F)c2C(N)=O)c2cc[nH]c2n1` the figure was -5.99 ± 8.5%; with `CCOc1ccc2c(-c3ccnc(Nc4cccc(C(F)(F)F)c4)n3)cnn2n1`, -8.14 ± 6.9%; with `C/C(Nc1ccc(S(N)(=O)=O)cc1)=C1/C(=O)Nc2ccccc21`, -3.55 ± 0.8%.
With `CCn1c(-c2nonc2N)nc2ccc(F)cc21` the figure was -0.804 ± 2.6%; with `NC(=O)c1ccc(-c2nc(-c3ccccn3)c(-c3ccc4c(c3)OCO4)[nH]2)cc1`, -0.443% and 16.4%; with `CCn1c(-c2nonc2N)nc2cncc(C(=O)N3CC[C@H](N)C3)c21`, 7.57 ± 2.1%.
With `Nc1nc(-c2cccc(Cl)c2)c(-c2ccc3ncccc3n2)s1` the figure was -7.03 ± 7.3%; with `COc1ccccc1Nc1ncc(-c2ccccc2)o1`, 1.22 ± 3.5%; with `C=CC(=O)Nc1cccc(Sc2nc(Nc3ccc(N4CCN(C)CC4)cc3)ncc2Cl)c1`, 94.1 ± 1.1%.
As to `c1ccc(Oc2ccc(Nc3ncc(-c4ccccc4)o3)cc2)cc1`, the growth inhibition is -0.487 ± 1.7%.
With `C[C@@H](N)[C@H]1CC[C@H](C(=O)Nc2ccncc2)CC1` the figure was 24.6 ± 17%; with `Cc1ccc(C(=O)NC(C)C)cc1-c1ccc(C(=O)NCC2CC2)cc1`, -1.2 ± 0.17%.
With `Oc1ccc(-c2nc(-c3ccc(F)cc3)c(-c3ccncc3)[nH]2)cc1` the figure was 23.7 ± 32%; with `CS(=O)(=O)Nc1ccc(N/C=C2\C(=O)Nc3ccccc32)cc1`, -14.6 ± 19%; with `CS(=O)(=O)CCNCc1ccc(-c2ccc3ncnc(Nc4ccc(OCc5cccc(F)c5)c(C(F)(F)F)c4)c3c2)o1`, -12.1 ± 6.9%.
Take `COc1ccc(-c2ccc3c(N4CCOCC4)nc(N4C[C@@H](C)O[C@@H](C)C4)nc3n2)cc1CO`: the growth inhibition is -4.35 ± 2.4%.
Next, `CN(C)C(=O)O[C@@H]1CN[C@@H](C#Cc2cc3ncnc(Nc4ccc(OCc5cccc(F)c5)c(Cl)c4)c3s2)C1`: -5.56 ± 8.1%; `Cc1cccc(-c2[nH]c(C(C)(C)C)nc2-c2ccc3nccnc3c2)n1`: 9.73 ± 13%; `N#Cc1ccc2c(-c3ccnc(NC4CC4)n3)c(-c3ccc(F)cc3)nn2c1`: 7 ± 2.3%.
Consider `Cn1cc(C=C2C(=O)Nc3cccnc32)c2ccccc21`, for which the growth inhibition was -13 ± 19%.
Next, `CCN(CC)CCCCNc1ncc2cc(-c3cc(OC)cc(OC)c3)c(NC(=O)NC(C)(C)C)nc2n1`: 23.2 ± 6.8%.
With `COc1cc(Nc2ncc3c(n2)-c2ccc(Cl)cc2C(c2c(F)cccc2OC)=NC3)ccc1C(=O)O` the figure was 43 ± 37%.
Next, `CNC(=O)c1nn(C)c2c1C(C)(C)Cc1cnc(Nc3ccc(N4CCN(C)CC4)cc3)nc1-2`: 20.7 ± 8.5%.
As for `CCn1c(-c2nonc2N)nc2c(C#CC(C)(C)O)ncc(OC[C@H]3CCCNC3)c21`, the growth inhibition came to 98.398 ± 0.078%.
With `COC(=O)Nc1ccc(-c2nc(N3CCOCC3)c3cnn(C4CCN(Cc5cccnc5)CC4)c3n2)cc1` the figure was 33.8 ± 29%; with `CN1CCN(c2cccc(Nc3nc4c(-c5ccc(S(C)(=O)=O)cc5)cccn4n3)c2)CC1`, 69 ± 27%; with `Nc1nccc(-c2c(-c3ccc(F)cc3)ncn2CCCN2CCOCC2)n1`, -1.02 ± 0.073%.
Next, `C[C@@H](Oc1cc(-n2cnc3ccc(OC[C@@H](O)CO)cc32)sc1C(N)=O)c1ccccc1Cl`: -3.67 ± 1.5%; `O=c1cc(N2CCOCC2)oc2c(-c3cccc4c3sc3ccccc34)cccc12`: 26.2 ± 7%; `COC(=O)Nc1nc2ccc(Oc3ccc(NC(=O)Nc4cccc(Cl)c4)cc3)cc2[nH]1`: -4.18 ± 4.6%.
On to `C[C@@H]1COC(Nc2ccc3ncnc(Nc4ccc(OCc5nccs5)c(Cl)c4)c3c2)=N1`, for which the growth inhibition came to 70.8 ± 5%.
Next, `CCc1nn2ncccc2c1-c1ccnc(NC2CC2)n1`: -4.93 ± 3%; `COc1ccc(-c2nn3ncccc3c2-c2ccnc(Nc3cccc(C(F)(F)F)c3)n2)cc1`: 2.98 ± 4.9%.
